Measurements as given in PubChem BioAssay (NCATS).
Records with an inconclusive call do not appear. Calls of active or inactive are those of the source. The call rests on the fitted dose curve; in most records, active means well fitted cell-killing curve with a large enough effect; inconclusive means small, poorly fitted or top-dose-only effect; inactive means no such curve, though single readings can be large or run the other way.

Assay: qHTS of pediatric cancer cell lines to identify multiple opportunities for drug repurposing: Primary screen for A673 cells (AID 1347092); further: nearly all actives have a fitted effect of over 45% in size
Conditions: A673 Ewing sarcoma viability, CellTiter-Glo ATP luminescence, 48 h; series mostly up to 46 µM
Description: Drug repurposing or repositioning has been offered as a strategy for drug development in oncology programs. This approach has special potential for childhood cancers and other rare or orphan diseases, where the expected return on new drug development has been a disincentive to pharmaceuticals. […] In this project we exploit the poly-pharmacology of drugs to discover new indications via phenotypic screening of a panel of 19 well-characterized cell lines derived from solid tumors seen in children and adolescents. The goal is to identify approved drugs with previously unrecognized anticancer properties that has the potential to reveal new mechanisms and biological processes involved in carcinogenesis or drug resistance. We employed a titration-based paradigm (quantitative high-throughput screening or qHTS), where all compounds were tested at multiple concentrations for their effect on cell viability. Concentration-response curves (CRCs) were derived directly from the primary screen, and both potency and efficacy values were used to identify compounds with robust bioactivity profiles. We screened the NIH Chemical Genomics Center (NCGC) Pharmaceutical Collection (NPC) and Mechanism Interrogation Plate (MIPE) small molecule collections of approved and investigational compounds against these cell lines; and measured metabolically active cells after 48 hours of compound treatment as a proxy for cell viability. […] Assay Submitter: Nathalia J. Martinez, National Center for Advancing Translational Sciences, National Institutes of Health, Rockville, MD, USA; email: natalia.martinez@nih.gov. Shen, M et al. Quantitative high-throughput phenotypic screening of pediatric cancer cell lines identifies multiple opportunities for drug repurposing. Oncotarget 2017 Dec 19;9(4):4758-4772. PMID 29435139.
The cells were obtained from University of North Carolina (UNC), Pediatric Preclinical Testing Program (PPT), and Coriell Institute (CI). qHTS cell viability assay: Cells were assayed in growth media at a density of 500-1,000 cells/well. Five microliters of cells were dispensed into 1,536-well, white, solid-bottom, TC-treated plates (Greiner Bio One) using a multidrop dispenser and incubated at 37 degrees C, 5% CO2, under a humidified atmosphere for 5 hours. Twenty-three nanoliters of compounds and controls (neutral control DMSO or positive control bortezomib at final concentration of 2.3 uM) were subsequently transferred by Kalypsys pintool. For primary screens, the MIPE collection was tested at 11-point dilutions (final concentrations range from 0.78 nM to 46 µM) and the NPC collection at 8-point dilutions (final concentrations range from 0.59 nM to 46 µM). Compounds tested in follow-up screens were assayed at 11-point dilutions. Cells were incubated for 48 hours, followed by addition of 3 uL of CellTiter-Glo (Promega). After a 15min incubation at room temperature, samples were analyzed for luminescence intensity using a ViewLux High-throughput CCD imager equipped with clear filters.
Potency means the concentration at half of the fitted maximal effect.

SMILES | Potency
N[C@@H](CC(=O)N1CCn2c(nnc2C(F)(F)F)C1)Cc1cc(F)c(F)cc1F | inactive
CN1CCC(COc2cnc(-c3cccc(Cn4nc(-c5cccc(C#N)c5)ccc4=O)c3)nc2)CC1 | 0.148 µM (active)
Cc1ccccc1-n1c(Cn2nc(-c3cccc(O)c3)c3c(N)ncnc32)nc2cccc(C)c2c1=O | 0.0047 µM (active)
CC1(C)CC(=O)c2c(C(F)(F)F)nn(-c3ccc(C(N)=O)c(NC4CCC(O)CC4)c3)c2C1 (stereo not given) | 0.118 µM (active)
O=C(Nc1ncc(SCCN2CCCC2)s1)[C@]1(c2ccc(S(=O)(=O)C3CC3)cc2)C[C@@H]1C1CCCCC1 | 18.7 µM (active)
CN1[C@H]2CC[C@H]1CC(OC(=O)c1c[nH]c3ccccc13)C2 (stereo not given in full) | inactive
CN1CCN(c2ncc(-c3cc(Cl)cc(Cl)c3Cl)c(N)n2)CC1 | 2.35 µM (active)
NC(N)=Nc1nc(CSCCC(N)=NS(N)(=O)=O)cs1 | 11.8 µM (active)
Cc1ccc2c(c1)c1c(n2CCc2ccc(C)nc2)CCN(C)C1 | inactive
Cc1nc(C(=O)NCC(=O)O)c(O)c2ccc(Oc3ccccc3)cc12 | inactive
C=C1c2cccc(O)c2C(O)=C2C(=O)[C@@]3(O)C(O)=C(C(N)=O)C(=O)[C@@H](N(C)C)[C@@H]3[C@@H](O)[C@H]12 | 23.5 µM (active)
CO[C@H]1/C=C\O[C@@]2(C)Oc3c(C)c(O)c4c(O)c(c5c(nc6cc(C)ccn65)c4c3C2=O)NC(=O)C(C)=CC=C[C@H](C)[C@H](O)[C@@H](C)[C@@H](O)[C@@H](C)[C@H](OC(C)=O)[C@H]1C | inactive
COc1cc(C=CC(=O)O)ccc1O | inactive
COc1ccc2c(c1)CC[C@H]1[C@@H]2CC[C@]2(C)[C@@H](NCCCCCCN3C(=O)C=CC3=O)CC[C@H]12 | inactive
COc1cc2nc(-c3cc(F)ccc3O)nc(N[C@@H]3CNC[C@@H]3C(C)(C)O)c2cc1OC | 7.43 µM (active)
COc1nc(C)cnc1NS(=O)(=O)c1cccnc1-c1ccc(-c2nnco2)cc1 | inactive
Cc1c(-c2cccc3c(CCCOc4cccc5ccccc45)c(C(=O)O)n(Cc4cccnc4)c23)c(COc2ccc(N3CCN([S+](=O)([O-])N(C)C)CC3)cc2)nn1C | 23.5 µM (active)
COC(=O)[C@H](c1ccccc1Cl)N1CCc2sccc2C1 | 1.48 µM (active)
CO[C@@H]1C(N(C)C(=O)c2ccccc2)C[C@H]2O[C@]1(C)n1c3ccccc3c3c4c(c5c6ccccc6n2c5c31)C(=O)NC4=O (stereo not given in full) | 2.96 µM (active)
Cn1c(=O)c(Oc2ccc(F)cc2F)cc2cnc(NC3CCOCC3)nc21 | inactive

SMILES | Potency
CCN1C[C@H](C)n2c(c(O)c3c(=O)n(Cc4ccc(F)c(Cl)c4)nc(C(=O)NC)c32)C1=O | inactive
CN(C)CCOc1ccc(C(=C(CCCl)c2ccccc2)c2ccccc2)cc1 | inactive
Oc1cc(O)cc(C=Cc2ccc(O)c(O)c2)c1 | 18.7 µM (active)
O=C(O)Cc1cccc(OCCCN(Cc2cccc(C(F)(F)F)c2Cl)CC(c2ccccc2)c2ccccc2)c1 | 23.5 µM (active)
CN1CCN2c3ncccc3Cc3ccccc3C2C1 (stereo not given) | inactive
CCc1cccc(CC)c1NC(=O)N1Cc2[nH]nc(NC(=O)c3ccc(N4CCN(C)CC4)cc3)c2C1 | 14.8 µM (active)
O=C(c1ccc(F)c(F)c1Nc1ccc(I)cc1F)N1CC(O)([C@H]2CCCCN2)C1 | 0.0235 µM (active)
CC[C@H](C=C[C@@H](C)[C@H]1CC[C@H]2[C@@H]3CC=C4C[C@@H](O)CC[C@]4(C)[C@@H]3CC[C@]12C)C(C)C | inactive
c1ccc(CNc2nc(N3CCOc4ccccc43)nc3c2CCCC3)cc1 | inactive
CCOC(=O)[C@H]1O[C@H]1C(=O)N[C@@H](CC(C)C)C(=O)NCCC(C)C | 18.7 µM (active)
CC(=O)O[C@]1(C(C)=O)CC[C@H]2[C@@H]3C=C(Cl)C4=CC(=O)[C@@H]5C[C@H]5[C@]4(C)[C@@H]3CC[C@@]21C | 0.469 µM (active)
COC(=O)Nc1ccc(-c2nc(N3CCOCC3)c3cnn(C4CCN(C(=O)OC)CC4)c3n2)cc1 | 0.59 µM (active)
Nc1ncnc2c1ncn2[C@@H]1O[C@H](CO)[C@@H](O)[C@@H]1O | 0.935 µM (active)
O=C(C=Cc1ccc(O)cc1)c1ccc(O)cc1O | 18.7 µM (active)
O=C(c1ccc(C(=O)N2CCC(N3CCCC3)CC2)c(Nc2ccccc2)c1)N1CCC(N2CCCC2)CC1 | inactive
O=S(=O)(NCCNCC=Cc1ccc(Br)cc1)c1cccc2cnccc12 | 11.8 µM (active)
COC1CCC(C(=O)c2ccc3nc4c(cc3c2)CCCO4)CC1 (stereo not given) | 23.5 µM (active)
C[C@H]1COC2=C1C(=O)C(=O)c1c2ccc2c1CCCC2(C)C | inactive
Cc1cccc(Nc2nc(N[C@@H]3CCCC[C@H]3N)ncc2C(N)=O)c1 | 18.7 µM (active)
CN(C)CCCNC(=O)c1ccc(-c2cc(O)c3ncccc3c2)cc1 | 23.5 µM (active)
